Experimental data published in PubChem BioAssay (EPA / NIEHS).
The source made the active and inactive calls. Rule for the calls: active = hit-call score of the fitted dose curve at least 0.9, where 1 is the maximum; inactive = score below 0.9.

Experiments:
Conditions in all cases: mRNA level, 48 h; actives raise or lower the signal
[1] = read-out: ABC Transporter (ABCB1), ABCB1 (gene 5243); experiment: LTEA_HepaRG_ABCB1: Life Technologies and Expression Analysis (LTEA) Assay for ABC Transporter (ABCB1) using HepaRG (AID 2283460)
Procedure, shortened: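 HepaRG, 48 h exposure, 8-pt half-log series from 100 uM, 0.5% DMSO vehicle, duplicates. Readout: ABCB1 transcript by Fluidigm TaqMan qRT-PCR, housekeeping-normalized; bidirectional curve fit vs DMSO baseline.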

[2] = read-out: growth arrest and DNA damage 45 (GADD45B), GADD45B (gene 4616); experiment: LTEA_HepaRG_GADD45B: Life Technologies and Expression Analysis (LTEA) Assay for growth arrest and DNA damage 45 (GADD45B) using HepaRG (AID 2283461)
Procedure, shortened: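 Transcript level quantified by Fluidigm TaqMan qRT-PCR with three housekeeping genes for normalization, analyzed for up- or down-regulation against 0.5% DMSO. HepaRG cultures dosed 48 h at eight half-log concentrations up to 100 uM, duplicates.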

[3] = read-out: ABC Transporter (ABCC3), ABCC3 (gene 8714); experiment: LTEA_HepaRG_ABCC3: Life Technologies and Expression Analysis (LTEA) Assay for ABC Transporter (ABCC3) using HepaRG (AID 2283462)
Procedure, shortened: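 Transcript level by TaqMan qRT-PCR, normalised to three housekeeping genes, fitted in both directions relative to vehicle. Chemicals tested in duplicate at eight half-log concentrations up to 100 uM for 48 h on HepaRG cells (0.5% DMSO).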

[4] = read-out: ABC Transporter (ABCB11), ABCB11 (gene 8647); experiment: LTEA_HepaRG_ABCB11: Life Technologies and Expression Analysis (LTEA) Assay for ABC Transporter (ABCB11) using HepaRG (AID 2283463)
Procedure, shortened: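 HepaRG, 48 h exposure, 8-pt half-log CRC top 100 uM, 0.5% DMSO vehicle, duplicates. Readout: TaqMan qRT-PCR of ABCB11 mRNA, housekeeping-normalized (ACTB/GAPDH/POLR2A). Bidirectional fit vs DMSO baseline.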

[5] = read-out: ABC Transporter (ABCC2), ABCC2 (gene 1244); experiment: LTEA_HepaRG_ABCC2: Life Technologies and Expression Analysis (LTEA) Assay for ABC Transporter (ABCC2) using HepaRG (AID 2283464)
Procedure, shortened: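 Endpoint is ABCC2 transcript level from qRT-PCR, normalized to three housekeeping genes and fitted bidirectionally relative to DMSO. Human HepaRG cells received test chemical for 48 h at up to 100 uM (8 points, half-log steps, 0.5% DMSO), duplicate wells.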

[6] = read-out: Broad substrate specificity ATP-binding cassette transporter ABCG2 (Homo sapiens) (UniProt Q9UNQ0); experiment: LTEA_HepaRG_ABCG2: Life Technologies and Expression Analysis (LTEA) Assay for ABC Transporter (ABCG2) using HepaRG (AID 2283465)
Procedure, shortened: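 HepaRG, 48 h exposure, 8-pt half-log series from 100 uM, 0.5% DMSO vehicle, duplicates. Readout: ABCG2 transcript by qRT-PCR (Fluidigm array), housekeeping-normalized; bidirectional curve fit relative to DMSO baseline.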

[7] = read-out: ATP-citrate lyase (ACLY), ACLY (gene 47); experiment: LTEA_HepaRG_ACLY: Life Technologies and Expression Analysis (LTEA) Assay for ATP-citrate lyase (ACLY) using HepaRG (AID 2283466)
Procedure, shortened: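 qRT-PCR readout of ACLY transcript after 48 h chemical treatment of HepaRG cells; expression normalized to three housekeeping genes. Eight-point half-log series, highest 100 uM, 0.5% DMSO vehicle. Gain or loss fitted against DMSO baseline.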

[8] = read-out: Peroxisomal acyl-coenzyme A oxidase 1 (ACOX1) gene, ACOX1 (gene 51); experiment: LTEA_HepaRG_ACOX1: Life Technologies and Expression Analysis (LTEA) Assay for Peroxisomal acyl-coenzyme A oxidase 1 (ACOX1) gene using HepaRG (AID 2283467)
Procedure, shortened: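 HepaRG, 48 h chemical exposure, 8-pt half-log series from 100 uM top, 0.5% DMSO vehicle, duplicates. Readout: ACOX1 mRNA by Fluidigm qRT-PCR, housekeeping-normalized; bidirectional fit vs DMSO baseline.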

[9] = read-out: Alkaline Phosphatase, Placental (ALPP) gene, ALPP (gene 250); experiment: LTEA_HepaRG_ALPP: Life Technologies and Expression Analysis (LTEA) Assay for Alkaline Phosphatase, Placental (ALPP) gene using HepaRG (AID 2283468)
Procedure, shortened: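 ALPP transcript level, measured by qRT-PCR and normalized to three housekeeping genes (ACTB, GAPDH, POLR2A), after 48 h dosing of differentiated HepaRG in serum-free induction medium. Top concentration 100 uM with half-log dilutions (8 points, 0.5% DMSO, duplicates); bidirectional fitting relative to DMSO.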

[10] = read-out: Bcl-2 (BAD) gene, BAD (gene 572); experiment: LTEA_HepaRG_BAD: Life Technologies and Expression Analysis (LTEA) Assay for Bcl-2 (BAD) gene using HepaRG (AID 2283469)
Procedure, shortened: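 HepaRG, 48 h exposure, 8-pt half-log curve from 100 uM in 0.5% DMSO, duplicates. Readout: TaqMan qRT-PCR for BAD mRNA, housekeeping-normalised (ACTB/GAPDH/POLR2A); gain or loss fitted against DMSO baseline.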

[11] = read-out: Bcl-2 (BAX) gene, BAX (gene 581); experiment: LTEA_HepaRG_BAX: Life Technologies and Expression Analysis (LTEA) Assay for Bcl-2 (BAX) gene using HepaRG (AID 2283470)
Procedure, shortened: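 qRT-PCR read-out of BAX mRNA, normalized to three housekeeping genes, after 48 h chemical exposure of human HepaRG cells in serum-free induction medium; eight-point half-log series, top 100 uM, 0.5% DMSO vehicle; bidirectional fit versus DMSO.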

[12] = read-out: Alpha-fetoprotein (AFP) gene, AFP (gene 174); experiment: LTEA_HepaRG_AFP: Life Technologies and Expression Analysis (LTEA) Assay for Alpha-fetoprotein (AFP) gene using HepaRG (AID 2283472)
Procedure, shortened: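 qRT-PCR (Fluidigm TaqMan) readout of AFP transcript, normalized to three housekeeping genes, fitted bidirectionally against 0.5% DMSO baseline. HepaRG cells received chemicals for 48 h in serum-free induction medium, top concentration 100 uM, half-log steps.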

BCL2L11 (gene 10018) = experiment: LTEA_HepaRG_BCL2L11: Life Technologies and Expression Analysis (LTEA) Assay for Bcl-2 (BCL2L11) gene using HepaRG (AID 2283473)
Procedure, shortened: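 BCL2L11 transcript levels are measured by Fluidigm qRT-PCR, normalized to three housekeeping genes. HepaRG cultures were plated 48 h, then treated 48 h with test chemical (top 100 uM, half-log, 0.5% DMSO vehicle); curves were fitted bidirectionally against DMSO.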

[13] = read-out: Apolipoprotein A-V (APOA5) gene, APOA5 (gene 116519); experiment: LTEA_HepaRG_APOA5: Life Technologies and Expression Analysis (LTEA) Assay for Apolipoprotein A-V (APOA5) gene using HepaRG (AID 2283474)
Procedure, shortened: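 APOA5 transcript levels were quantified by qRT-PCR, normalized to three housekeeping genes, after 48 h chemical treatment of HepaRG cells (8 points, 100 uM maximum, half-log steps, 0.5% DMSO). Curves fitted in both directions against vehicle.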

[14] = read-out: Apoptosis regulator Bcl-2 (Homo sapiens) (UniProt P10415); experiment: LTEA_HepaRG_BCL2: Life Technologies and Expression Analysis (LTEA) Assay for Bcl-2 gene using HepaRG (AID 2283475)
Procedure, shortened: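 qRT-PCR read-out (Fluidigm TaqMan) of BCL2 transcript, normalised to three housekeeping genes, after 48 h chemical exposure of HepaRG cells; 8-point half-log series, top 100 uM, 0.5% DMSO vehicle. Gain or loss of signal fitted relative to DMSO baseline.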

[15] = read-out: Bcl-2 (BID) gene, BID (gene 637); experiment: LTEA_HepaRG_BID: Life Technologies and Expression Analysis (LTEA) Assay for Bcl-2 (BID) gene using HepaRG (AID 2283476)
Procedure, shortened: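 HepaRG, 48 h exposure, 8-pt half-log series, top 100 uM, 0.5% DMSO vehicle, duplicates. Readout: BID mRNA by TaqMan qRT-PCR; housekeeping-normalized; bidirectional curve fit vs DMSO baseline.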

Caspase-3 (Homo sapiens) = Caspase-3 (Homo sapiens) (UniProt P42574); experiment: LTEA_HepaRG_CASP3: Life Technologies and Expression Analysis (LTEA) Assay for cysteine-aspartic acid protease (CASP3) using HepaRG (AID 2283477)
Sequence of Caspase-3 (Homo sapiens) (P42574 whole entry, looked up): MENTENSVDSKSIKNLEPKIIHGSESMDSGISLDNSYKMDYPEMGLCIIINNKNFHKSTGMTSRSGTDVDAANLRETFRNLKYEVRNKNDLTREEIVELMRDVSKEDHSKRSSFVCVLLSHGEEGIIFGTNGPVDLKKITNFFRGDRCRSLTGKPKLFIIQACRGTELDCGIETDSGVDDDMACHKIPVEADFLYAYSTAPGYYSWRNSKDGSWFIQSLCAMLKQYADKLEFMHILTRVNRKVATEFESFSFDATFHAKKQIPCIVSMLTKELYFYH
Procedure, shortened: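 Expression of CASP3 was quantified by TaqMan qRT-PCR against three housekeeping genes (ACTB, GAPDH, POLR2A), bidirectionally versus 0.5% DMSO. HepaRG cultures received compounds in duplicate, top 100 uM with half-log steps, for 48 h in serum-free induction medium.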

[16] = read-out: Cytochrome P450 (CYP24A1), CYP24A1 (gene 1591); experiment: LTEA_HepaRG_CYP24A1: Life Technologies and Expression Analysis (LTEA) Assay for Cytochrome P450 (CYP24A1) using HepaRG (AID 2283478)
Procedure, shortened: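 mRNA of CYP24A1 quantified by TaqMan qRT-PCR (ACTB/GAPDH/POLR2A normalization) after 48 h chemical exposure of HepaRG cells, top concentration 100 uM, half-log steps, 0.5% DMSO vehicle, duplicates. Curves fitted bidirectionally against DMSO baseline.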

Measured: outcome

Sequence of Apoptosis regulator Bcl-2 (Homo sapiens) (P10415 whole entry, looked up): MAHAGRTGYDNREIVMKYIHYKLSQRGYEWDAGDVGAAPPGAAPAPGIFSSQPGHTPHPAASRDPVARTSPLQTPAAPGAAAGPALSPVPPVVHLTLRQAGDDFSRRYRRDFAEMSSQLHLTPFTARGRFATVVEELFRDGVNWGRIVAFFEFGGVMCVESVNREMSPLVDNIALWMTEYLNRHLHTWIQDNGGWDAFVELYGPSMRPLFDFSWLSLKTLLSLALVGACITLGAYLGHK
Sequence of Broad substrate specificity ATP-binding cassette transporter ABCG2 (Homo sapiens) (Q9UNQ0 whole entry, looked up): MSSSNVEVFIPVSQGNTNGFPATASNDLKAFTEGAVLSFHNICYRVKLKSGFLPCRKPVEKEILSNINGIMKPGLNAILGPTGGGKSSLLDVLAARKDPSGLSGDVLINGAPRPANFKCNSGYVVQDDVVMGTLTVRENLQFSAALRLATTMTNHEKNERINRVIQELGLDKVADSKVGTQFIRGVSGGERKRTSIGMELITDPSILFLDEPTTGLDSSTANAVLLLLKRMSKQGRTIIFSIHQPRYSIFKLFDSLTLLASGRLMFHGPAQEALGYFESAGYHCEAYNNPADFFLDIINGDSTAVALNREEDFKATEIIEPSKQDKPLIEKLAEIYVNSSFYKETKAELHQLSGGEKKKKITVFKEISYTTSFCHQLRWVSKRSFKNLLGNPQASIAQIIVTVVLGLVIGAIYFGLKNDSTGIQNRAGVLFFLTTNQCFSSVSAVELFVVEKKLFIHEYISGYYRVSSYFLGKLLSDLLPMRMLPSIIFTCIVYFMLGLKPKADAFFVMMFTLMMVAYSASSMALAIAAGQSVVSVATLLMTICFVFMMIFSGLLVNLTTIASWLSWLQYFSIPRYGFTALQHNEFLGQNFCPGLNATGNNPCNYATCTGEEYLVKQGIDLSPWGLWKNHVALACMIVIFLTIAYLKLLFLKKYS

O=C(O)C(Cl)Cl
inactive: [1] | [2] | [3] | [4] | [5] | [6] | [7] | [8] | [9] | [10] | [11] | [12] | BCL2L11 (gene 10018) | [13] | [14] | [15] | Caspase-3 (Homo sapiens) | [16]

Cc1ccc(O)cc1C
inactive: [2] | [3] | [5] | [6] | [7] | [8] | [9] | [10] | [11] | [12] | BCL2L11 (gene 10018) | [13] | [14] | [15] | Caspase-3 (Homo sapiens)

c1cc2c3c(cccc3c1)CC2
inactive: [1] | [2] | [3] | [4] | [5] | [6] | [7] | [8] | [9] | [10] | [11] | [12] | BCL2L11 (gene 10018) | [13] | [14] | [15] | Caspase-3 (Homo sapiens) | [16]
